From PubChem BioAssay
T cruzi growth-1: inhibitors of T. cruzi proliferation; T. cruzi beta-gal in NIH3T3, GalScreen luminescence, 90 h; inhibition, % at 8.34 µM; hit rate 5.9% among 77,000; AID 624255;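 active means mean inhibition above about 93%, with at least 55% of replicates each passing it, limit read from the data, passing the limit was not always enough; inconclusive means only one of those two conditions holds; inactive means neither condition holds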
C diff HTS: C. difficile growth inhibition. Clostridium difficile clinical isolate growth, OD600, 24 h; active compounds read low. hit rate 0.25% among 86,000. growth activity, negative = inhibition, % at 16 µg/mL (by protocol). AID 1259249;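 active means mean growth activity at or below -80% and every replicate also at or below -80%; inconclusive means mean at or below -80% but some replicate above -80%; inactive means mean growth activity above -80%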
Pf Dd2 growth: inhibitors of Plasmodium falciparum Dd2 growth; hit rate 2.3% among 94,000; activity change, % at 10 µM; P. falciparum Dd2 growth, SYBR Green, 72 h; active compounds read low; in the data active means activity change below about -80%; inconclusive means no clear call, values can overlap the other calls
T cruzi growth-2: Trypanosoma cruzi proliferation inhibition; shares compounds with T cruzi growth-1; T. cruzi beta-gal in NIH3T3, GalScreen luminescence, 90 h; inhibition, % at 8.35 µM; hit rate 72% among 5,600;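 active means mean replicate inhibition above about 95% and at least 55% of replicates individually reaching it, limit read from the data; inconclusive means only one of the two criteria is met; inactive means neither criterion is met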
T cruzi growth-3: Trypanosoma cruzi proliferation inhibition. hit rate 21% among 5,600. inhibition, % at 2.09 µM. shares compounds with T cruzi growth-1. T. cruzi beta-gal in NIH3T3, GalScreen luminescence, 90 h;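 active means mean inhibition above about 95%, with at least 55% of replicates also reaching it, limit read from the data; inconclusive means meets just one of the two conditions; inactive means meets neither condition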
3T3 cytotox: cytotoxicity in mouse NIH/3T3 fibroblasts; shares compounds with T cruzi growth-1; NIH/3T3 viability, CellTiter-Glo ATP luminescence, 90 h; cytotoxicity (signal decrease), % at 8.35 µM; hit rate 14% among 5,600;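 active means mean signal decrease across replicates above about 35% based on untreated-well scatter, with enough replicates individually passing, limit read from the data; inconclusive means no rule stated though some were filed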
3T3 cytotox 2: kills mouse NIH/3T3 fibroblasts. NIH/3T3 viability, CellTiter-Glo ATP luminescence, 90 h. hit rate 56% among 5,600. inhibition, % at 24.9 µM. shares compounds with T cruzi growth-1;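 active means mean loss of cell viability signal at or above a set limit, and enough replicates individually reaching it; inconclusive means meets only the mean limit or only the replicate share; inactive means meets neither condition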
Hits are given with their value; n = inactive; u = inconclusive; x = no result given. In the library only some 6.7% were active in any assay of this set; here they are far more common.

SMILES | T cruzi growth-1 | C diff HTS | Pf Dd2 growth | T cruzi growth-2 | T cruzi growth-3 | 3T3 cytotox | 3T3 cytotox 2
COc1cccc(S(=O)(=O)N2CCCCN3[C@H](CO)[C@@H](c4ccc(-c5cccnc5)cc4)[C@H]3C2)c1 | n | n | n | x | x | x | x
C[C@@H]1CN([C@H](C)CO)C(=O)c2cc(/C=C/c3ccccc3)cnc2O[C@@H]1CN(C)C | x | n | n | x | x | x | x
CCC(=O)N1CCCCN2[C@@H](CO)[C@@H](c3ccc(-c4cccc(C#N)c4)cc3)[C@@H]2C1 | 112 | n | n | n | n | n | n
C[C@H](CO)N1C[C@H](C)[C@H](CN(C)C(=O)c2ccncc2)Oc2cc(C3=CCCC3)ccc2S1(=O)=O | u | n | n | 98.9 | n | n | n
O=C(c1ccccc1F)N1CC[C@@H]2[C@H](CO)Nc3ccc(C#Cc4ccc(F)cc4)cc3[C@@H]21 | n | n | n | x | x | x | x
CCS(=O)(=O)Nc1ccc2c(c1)C(=O)N(C)[C@@H]1CC[C@@H](CC(=O)Nc3ccccc3)O[C@@H]1CO2 | n | n | n | x | x | x | x
O=C(Nc1ccc(F)cc1)N1CCCCN2[C@H](CO)[C@@H](c3ccc(C#CC4CC4)cc3)[C@@H]2C1 | 108 | n | n | 112 | n | n | 104
COC(=O)C[C@@H]1C[C@@H]2c3cc(NC(=O)c4cccnc4)ccc3O[C@@H]2[C@@H](CO)O1 | n | n | n | x | x | x | x
O=C(N[C@@H]1C=C[C@H](CC(=O)N2CCCCC2)O[C@@H]1CO)c1ccccn1 | n | x | n | x | x | x | x
C[C@H](CO)N1C[C@H](C)[C@@H](CN(C)C(=O)Nc2cccc3ccccc23)OCCCC[C@H](C)Oc2ccc(NC(=O)Nc3ccccc3)cc2C1=O | n | n | n | x | x | x | x
CC(C)CC#Cc1ccc2c(c1)O[C@@H](CN(C)C(=O)Nc1ccccc1F)[C@H](C)CN([C@@H](C)CO)S2(=O)=O | 108 | n | n | 108 | n | n | 101
CCCC(=O)N1CC2(C1)CN(Cc1ccncc1)[C@H](CO)c1[nH]c3cc(OC)ccc3c12 | x | n | n | x | x | x | x
COc1ccc2c3c([nH]c2c1)[C@@H](CO)N(C(=O)NC(C)C)CC31CN(C(=O)NC2CCCC2)C1 | x | x | n | x | x | x | x
C[C@@H]1CCCCO[C@H](CN(C)C(=O)Nc2ccc(C(F)(F)F)cc2)[C@@H](C)CN([C@@H](C)CO)C(=O)c2cc(NC(=O)NC3CCCCC3)ccc2O1 | 121.2 | n | -89.5 | 105.0 | 115.3 | n | n
C[C@@H]1CN([C@H](C)CO)S(=O)(=O)c2ccc(C#CCN(C)C)cc2O[C@H]1CN(C)Cc1ccccc1F | 109.8 | n | n | 105.6 | n | 61.3 | 105.6
C[C@@H]1CN([C@@H](C)CO)C(=O)c2cc(NC(=O)c3ccncc3)ccc2O[C@@H](C)CCCCO[C@@H]1CN(C)Cc1ccc2c(c1)OCO2 | n | n | n | x | x | x | x
C[C@H](CO)N1C[C@H](C)[C@H](CN(C)Cc2ccc(C(=O)Nc3ccccc3N)cc2)Oc2c(NC(=O)Nc3ccc4c(c3)OCO4)cccc2C1=O | n | x | n | x | x | x | x
C[C@H](CO)N1C[C@H](C)[C@H](CN(C)Cc2ccc(Cl)c(Cl)c2)Oc2c(NC(=O)Nc3ccc4c(c3)OCO4)cccc2C1=O | u | x | n | 101.1 | n | n | 26.7
CC(C)CC#Cc1ccc2c(c1)O[C@H](CN(C)C(=O)c1ccncc1)[C@@H](C)CN([C@H](C)CO)S2(=O)=O | n | n | n | x | x | x | x
Cc1noc(C)c1NC(=O)Nc1ccc2c(c1)C(=O)N([C@H](C)CO)C[C@H](C)[C@@H](CN(C)C(=O)CCCN(C)C)OCCCC[C@H](C)O2 | n | n | n | x | x | x | x
CN1C(=O)c2cc(NC(=O)c3ccc(F)c(F)c3)ccc2OC[C@H]2O[C@H](CC(=O)N[C@H]3CCN(Cc4ccccc4)C3)CC[C@@H]21 | 108 | n | x | n | n | n | n
OC[C@@H]1[C@H](c2ccccc2)C2(CN(CCC(F)(F)F)C2)N1Cc1nccs1 | x | n | n | x | x | x | x
C[C@H](O)C#Cc1ccc2c(c1)O[C@H](CN(C)Cc1ccc(-c3ccccc3)cc1)[C@H](C)CN([C@H](C)CO)S2(=O)=O | 99.2 | n | n | 97.5 | 97.4 | n | 106.1
COc1cccc(-c2ccc([C@H]3[C@@H](CO)N4CCCCN(S(=O)(=O)c5cccs5)C[C@@H]34)cc2)c1 | n | n | n | x | x | x | x
COCC(=O)N1[C@H](C#N)[C@H](c2ccccc2)[C@H]1CO | n | n | n | x | x | x | x
